From PubChem BioAssay (NCI)
The panel holds about 79,000 compounds, 15% with a hit somewhere; the sample as a whole holds those more often. A number with no mark means an inactive call. Activity calls are given as the source filed them. No stated cut-off is given here; in the data, active means growth inhibition above about 70%; inactive means the rest.

What was measured:
[1] = NCI Yeast Anticancer Drug Screen. Data for the rad50 strain (AID 155);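 further: 0% = growth of vehicle-only cultures of the same strain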; details: S. cerevisiae rad50 strain growth inhibition, hits give high values
Method in brief: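 Yeast carrying a defined DNA repair defect were exposed to test compounds, and growth was compared with vehicle-treated controls to give percent inhibition.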

[2] = NCI Yeast Anticancer Drug Screen. Data for the mec2-1 strain (AID 157); details: S. cerevisiae mec2-1 strain, hits give high values
Method in brief: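 Readout is yeast growth inhibition, normalised to vehicle-treated controls, in the mec2-1 strain exposed to compound.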

[3] = NCI Yeast Anticancer Drug Screen. Data for the sgs1 mgt1 strain (AID 161);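 further: 0% = growth of cultures given vehicle only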; details: S. cerevisiae sgs1 mgt1 strain, hits give high values
Method in brief: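 Compounds are added to genetically altered yeast, and growth is compared with cultures given vehicle alone to give percent inhibition.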

[4] = NCI Yeast Anticancer Drug Screen. Data for the cln2 rad14 strain (AID 165);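 further: 0% = growth equal to vehicle treated cultures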; details: S. cerevisiae cln2 rad14 strain, hits give high values
Method in brief: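 Relative to vehicle controls, growth inhibition of compound-treated cln2 rad14 yeast was recorded.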

[5] = NCI Yeast Anticancer Drug Screen. Data for the bub3 strain (AID 167); details: S. cerevisiae bub3 mutant strain, hits give high values
Method in brief: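 Compounds were applied to a genetically altered yeast strain carrying a cell-cycle control defect. Growth inhibition was scored against vehicle-treated controls.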

[6] = NCI Yeast Anticancer Drug Screen. Data for the mlh1 rad18 strain (AID 175); details: S. cerevisiae mlh1 rad18 strain growth inhibition, hits give high values
Method in brief: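 Test agents were incubated with a yeast strain of defined genotype (DNA damage repair defect). Inhibition of growth was derived by comparison with vehicle-exposed cultures.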

[7] = at 5.0 µM (retest, dose inferred, filed as 0.5)
[8] = at 50.0 µM (retest, dose inferred, filed as 5.0)

| SMILES | growth inhibition [1, 7] | growth inhibition [1, 8] | growth inhibition ([1]; at 50.0 µM) | growth inhibition [2, 7] | growth inhibition [2, 8] | growth inhibition ([2]; at 50.0 µM) | growth inhibition [3, 7] | growth inhibition [3, 8] | growth inhibition ([3]; at 50.0 µM) | growth inhibition [4, 7] | growth inhibition [4, 8] | growth inhibition ([4]; at 50.0 µM) | growth inhibition [5, 7] | growth inhibition [5, 8] | growth inhibition ([5]; at 50.0 µM) | growth inhibition [6, 7] | growth inhibition [6, 8] | growth inhibition ([6]; at 50.0 µM) |
| --- | --- | --- | --- | --- | --- | --- | --- | --- | --- | --- | --- | --- | --- | --- | --- | --- | --- | --- |
| CC(=O)OCc1cc2c(s1)C(=O)c1sccc1C2=O | 21% | 83% (active) | 49.6% | 8% | 67% | 81% (active) | 12% | 15% | 88.8% (active) | 11% | 21% | 86.2% (active) | 41% | 60% | 88.7% (active) | 24% | 89% (active) | 89% (active) |
| Cc1ccc(Oc2ccc(C(=O)C(CN(C)C)CN(C)C)cc2)cc1 | 93% (active) | 98% (active) | 92.1% (active) | 93% (active) | 96% (active) | 98% (active) | 95% (active) | 98% (active) | 51.4% | 75% (active) | 95% (active) | 95.6% (active) | 91% (active) | 96% (active) | 96.2% (active) | 96% (active) | 96% (active) | 97.1% (active) |
| O=C(c1cccnc1)N(C1CCCCC1)C1CCCCC1 | 3% | 4% | 2.25% | -2% | 8% | -6.85% | 2% | 6% | 3.4% | 1% | 9% | 11.8% | 1% | 12% | 0.35% | -10% | 6% | -2.25% |
| O=C(O)CCSc1ncnc2nc[nH]c12 | 3% | 0% | -22.9% | 1% | -18% | -12.8% | 0% | -24% | -30.5% | -25% | -97% | 27.4% | -10% | -7% | -18.8% | -7% | -1% | -13.9% |
| CCCCN(CCCC)CC(O)c1cccc2c(Cl)cccc12 (configuration not stated) | 15% | 54% | 86.5% (active) | 8% | 75% (active) | 71.7% (active) | 13% | 93% (active) | 88.5% (active) | 8% | 57% | 89.7% (active) | 13% | 82% (active) | 94.8% (active) | 24% | 88% (active) | 70.5% (active) |
| CC(=O)Nc1ccc2c(c1)Cc1cccc(F)c1-2 | 11% | 14% | 70.3% (active) | 6% | 5% | 17.7% | 14% | 3% | 22.4% | 29% | 7% | 9.1% | 17% | 8% | 61.9% | -2% | 1% | 32.1% |
| CCC(C)COC(=O)c1ccc([N+](=O)[O-])cc1 (configuration not stated) | -4% | 10% | 50% | -4% | 2% | 16.4% | -1% | 7% | 72.8% (active) | -3% | -9% | -2.15% | -6% | -6% | 80.2% (active) | -4% | 5% | 89.3% (active) |
| C=CCc1cc(C(=O)OCC)cc(OC)c1O | 78% (active) | 97% (active) | 5.15% | 22% | 98% (active) | -1.1% | 34% | 91% (active) | 3.9% | 20% | 95% (active) | -23.4% | 19% | 95% (active) | 74% (active) | 44% | 97% (active) | -0.35% |
| COc1ccc(N(C)Sc2ccccc2)cc1 | -12% | 64% | 88.2% (active) | 18% | 65% | 49.1% | -14% | 24% | 67.1% | 9% | 63% | 35.6% | 12% | 90% (active) | 69.7% | -10% | 97% (active) | 71.3% (active) |
